Compound activity from PubChem.
PLAP act = PLAP enzyme activators, biochemical, luminescence, HTS; 96,000 compounds, 1.2% hits; activation fold at 20 µM; purified PLAP enzyme, luminescent substrate read-out; active compounds read high; AID 696, 2007; in the data active = activation fold above about 2
Target sequence (P05187 whole entry, looked up): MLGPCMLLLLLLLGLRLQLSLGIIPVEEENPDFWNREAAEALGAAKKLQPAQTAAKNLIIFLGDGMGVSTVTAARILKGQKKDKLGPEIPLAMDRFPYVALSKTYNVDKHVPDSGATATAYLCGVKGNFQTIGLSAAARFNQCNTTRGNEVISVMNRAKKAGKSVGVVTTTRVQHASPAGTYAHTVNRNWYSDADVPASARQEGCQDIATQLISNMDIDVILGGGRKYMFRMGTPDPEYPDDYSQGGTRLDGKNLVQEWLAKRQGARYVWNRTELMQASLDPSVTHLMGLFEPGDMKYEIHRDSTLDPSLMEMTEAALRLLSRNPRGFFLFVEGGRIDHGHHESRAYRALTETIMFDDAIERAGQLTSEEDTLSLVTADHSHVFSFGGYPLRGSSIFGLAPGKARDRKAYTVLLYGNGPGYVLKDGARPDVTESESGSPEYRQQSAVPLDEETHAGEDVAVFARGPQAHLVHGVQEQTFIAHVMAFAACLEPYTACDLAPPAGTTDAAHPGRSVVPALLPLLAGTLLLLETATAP
Candida biofilm = clotrimazole potentiators killing Candida biofilms, primary screen, with clotrimazole, Alamar Blue; C. albicans biofilm + clotrimazole; inhibition, % at 6 µM; 85,000 compounds, 0.14% hits; AID 834, 2007;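 active = inhibition above 20%; inactive = inhibition below 20%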;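 note: preformed 24 hr biofilms exposed to compound for 48 hr; 0% = biofilm without compound and 100% = blank killed by clotrimazole plus chlorhexidine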
TNAP act DEA = human TNAP enzyme activators, primary screen, biochemical, luminescent, intermediate phosphate acceptor level; 64,000 tested, under 10 active; activation factor at 20 µM; AID 813, 2007; purified TNAP, CDP-star luminescence, 100 mM DEA, 30 min; active compounds read high; scale: 0 levamisole-inhibited, 1 vehicle-only enzyme; Alkaline phosphatase, tissue-nonspecific isozyme (Homo sapiens), P05186;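 active = activation factor of at least 2 at 20 µM, relative to controls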
D1 mod = D1 CRE-luciferase signal change, two-sided – cell-based, HEK293 D1, dopamine EC30, D1 allosteric modulator project, primary screen | D(1A) dopamine receptor (Homo sapiens), P21728 | dopamine EC30 potentiation; actives deviate in either direction | B-score at 10 µM | 58,000 compounds, 5.9% hits | AID 641, 2007;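 active = luminescence count or its row- and column-corrected plate score outside the 99.7% band of the plate's sample wells, on either side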
HePTP inhibitor = inhibitors of human HePTP phosphatase, primary screen, biochemical, absorbance, leukemia target | Tyrosine-protein phosphatase non-receptor type 7 (Homo sapiens), P35236 | 110,000 compounds, 0.64% hits | inhibition, % at 20 µM | recombinant HePTP phosphatase activity, OD absorbance; in the data active = inhibition above about 50%;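 note: plate controls were vehicle for no effect and reference inhibitor for full effect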
DAT uptake mod = changed hDAT dopamine uptake under cocaine IC80, either direction, primary screen, cocaine antagonist project, cell-based, LLC-PK1 hDAT, [14C]-dopamine uptake, MLSMR; B-score at 10 µM; Sodium-dependent dopamine transporter (Homo sapiens), Q01959; AID 449768, 2010; LLC-PK1 hDAT cells, [14C]-dopamine uptake with cocaine IC80; actives deviate in either direction; 110,000 compounds, 1.3% hits;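 active = Z score or B-score, a plate-position-corrected score, falls beyond the plate's 99.7% confidence bounds, in either direction; inactive = both scores lie inside the 99.7% bounds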;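 note: scored against the spread of the other compound wells on the same plate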
Active calls of the source: *; nt = no result shown; ! = a repeat was not active. The full list was thinned out, with hits kept by preference.

SMILES | PLAP act | Candida biofilm | TNAP act DEA | D1 mod | HePTP inhibitor | DAT uptake mod
COc1cc(/C=C(\C#N)C(=O)NCc2ccco2)c(Br)c(Br)c1O | nt | nt | nt | nt | 0 | nt
Cc1cc2ncn(C(=O)c3c(-c4ccccc4)noc3C)c2cc1C | 0.9 | nt | 0.9 | 0.45 | 3 | -2.3*
O=C(c1cc(-c2cccs2)on1)N1CCOCC1 | 1 | nt | 0.9 | -0.68 | 7 | -0.49
CC(=O)c1ccc(NC(=O)C2CC(=O)N(C3CCCCC3)C2)cc1 (stereo not drawn) | nt | nt | nt | nt | 7 | nt
O=C(Cn1c(=O)oc2cc(S(=O)(=O)N3CCCCCC3)ccc21)NC1CCCCCCC1 | 0.9 | 7 | 0.9 | nt | 10 | -0.058
COc1cc(OC)c(-c2nc3sc4c(c3c(=O)[nH]2)CCCC4)cc1Br | nt | nt | nt | nt | 0 | nt
c1coc(CNc2nc(N3CCCCC3)nc3ccccc23)c1 | 1.6 | 4 | 0.9 | -3.7* | 8 | -0.04
O=[N+]([O-])c1ccc(/C=N/Nc2cc(N3CCOCC3)nc(N3CCOCC3)n2)cc1 | nt | nt | nt | nt | -2 | nt
COc1ccc(-c2nc3cc(NC(=O)c4ccc5c(c4)OCCO5)ccc3o2)cc1Br | nt | nt | nt | nt | -17 | nt
Cc1cc(C)c(S(=O)(=O)Nc2ccc[nH]c2=O)c(C)c1 | 2* | 4 | 1.1 | -0.08 | 1 | -0.15
O=CN1CCN(C(=O)c2ccccc2F)CC1 | 1 | 11 | 1 | -3.2* | 2 | 0.047
O=Cc1ccc(-c2ccc(F)cc2F)o1 | nt | nt | nt | nt | -8 | nt
Cc1ccccc1Cn1nnc(-c2cccc(C(=O)O)c2)n1 | 1.1 | 7 | 1 | -2.7* | 2 | -0.12
Cn1c(=O)c2c(SCC(=O)N3CCC(Cc4ccccc4)CC3)nc(C3CC3)nc2n(C)c1=O | nt | 9 | 0.9 | -5.7* | 3 | nt
Cc1cc(NC(=O)CSc2nc3c(c(=O)n2Cc2ccccc2)SC(C)C3)no1 (stereo not drawn) | nt | nt | 0.8 | 5.5* | 1 | 0.096
O=c1c2cc(N3CCOCC3)ccc2[nH]c(=S)n1CCCN1CCN(c2ccccc2F)CC1 | 1.3 | nt | 0.9 | -6.7* | 12 | -0.32
C=CCn1c(N2C(=O)CC(Cc3ccccc3)C2=O)nc2ccccc21 (stereo not drawn) | 2.5* | 5 | 1.1 | -0.011 | 2 | -0.22
CN1CCN(c2nc3c(c(=O)[nH]c(=O)n3C)n2CCSc2ncccn2)CC1 | 1 | -5 | 0.9 | -0.039 | -5 | nt
O=C(N/N=C/c1ccc([N+](=O)[O-])o1)c1ccc(O)cc1 | nt | nt | nt | nt | 102* | -1.3
CCOc1ccc(N2C(=O)NC(=O)/C(=C\c3ccc(OCc4cccc(C(=O)O)c4)cc3)C2=O)cc1 | nt | nt | nt | nt | -4 | nt
CCO[C@@H]1OC(C(=O)N2CCN(Cc3ccc4c(c3)OCO4)CC2)=C[C@H](c2cn(C(C)=O)c3ccccc23)[C@H]1CCCO | nt | nt | nt | nt | nt | 2.1*
NS(=O)(=O)c1ccc(CCNC2CC(=O)N(c3ccc(I)cc3)C2=O)cc1 (stereo not drawn) | nt | nt | nt | nt | -4 | nt
O=C(Nc1ccc(Cl)c(Cl)c1)N1CCSC1c1ccco1 (stereo not drawn) | 0.8 | 10 | 1 | -1.3 | -12 | -2.1*
O=[N+]([O-])c1cc2c(cc1C=Nc1ccc(OC(F)(F)F)cc1)OCO2 | nt | nt | nt | nt | -17 | nt
Nn1c(Cc2cccc3ccccc23)nnc1SCC(=O)NC1CCS(=O)(=O)C1 (stereo not drawn) | 2* | 7 | 0.9 | -0.39 | 1 | -0.73
SMILES | PLAP act | Candida biofilm | TNAP act DEA | D1 mod | HePTP inhibitor | DAT uptake mod
CCOc1ccccc1NC(=O)C1C2C=CC(C2)C1C(=O)O (stereo not drawn) | 1 | 2 | nt | nt | nt | -1.3
CCOc1ccccc1C(=O)Nc1nc(-c2ccc(Br)cc2)cs1 | nt | nt | nt | nt | 9 | nt
CC1CCCN(c2nc3c(c(=O)[nH]c(=O)n3C)n2CCSc2nc3ccccc3o2)C1 (stereo not drawn) | 1.5 | 11 | 1.1 | nt | -5 | 0.25
FC(F)(F)c1cccnc1N1CCN(c2ncnc3nc[nH]c23)CC1 | 1.5 | 29* | 1 | nt | 9 | 0.26
CCOC(=O)c1ccccc1NC(=O)Cc1cccs1 | nt | nt | nt | nt | 8 | nt
COC(=O)c1ccccc1NC(=O)CN1CCC(n2nnc3cc(C)ccc32)CC1 | 1 | -3 | 0.8 | nt | 2 | nt
O=C(CSc1nc2ccccc2[nH]1)N1CCN(S(=O)(=O)c2ccc(Cl)cc2)CC1 | 2* | 1 | nt | nt | nt | 1.1
O=C(O)CCCCCN1C(=O)C(=O)/C(=C(/O)c2ccc(F)cc2)C1c1cccc(F)c1 (stereo not drawn) | nt | nt | nt | nt | -1 | nt
Cc1ccc(N2CC3=C(C2=O)C(c2ccccc2)NC(=O)N3C)cc1 (stereo not drawn) | 1.1 | nt | nt | nt | nt | -1.5*
CC(=O)NC1=NC(=O)/C(=C\c2ccc(I)o2)S1 | nt | nt | nt | nt | 102* | nt
Clc1ccc(Nc2nc(-c3cccnc3)cs2)cc1 | 0.9 | 4 | nt | nt | nt | 1.2
COC(=O)c1ccc(-n2nnnc2SCC(=O)Nc2ccccc2C(=O)OC)cc1 | 1.3 | nt | nt | nt | nt | nt
CCOC(=O)c1c(-c2ccc(C)o2)csc1NC(=O)CN(C)CC(=O)Nc1ccc(C)cc1 | 2.2* | nt | nt | nt | nt | 0.0086
CS(=O)(=O)N1CCCC(c2nc(-c3ccc(S(=O)(=O)NCc4ccccc4)cc3)no2)C1 (stereo not drawn) | 0.8 | 6 | 0.9 | -3* | 2 | -0.021
COc1ccc(Cl)cc1NC(=O)C(C)Sc1nncn1C (stereo not drawn) | 1.1 | 8 | nt | nt | nt | 0.027
COC(=O)c1sc2nc(CSc3nc4ccc(C)cc4[nH]3)[nH]c(=O)c2c1C | 2* | -1 | nt | nt | nt | -0.29
COC(=O)c1ccc(NC(=O)CC2Nc3ccccc3NC2=O)cc1 (stereo not drawn) | nt | nt | nt | nt | -20 | nt
O=C(O)CCCCCN1C(=O)/C(=C/c2ccc(O)c(O)c2)SC1=S | nt | nt | nt | nt | 21 | nt
CCN(CC)C(=O)CC(c1ccc(N(C)C)cc1)c1c(OC)cc(OC)c2ccc(=O)oc12 (stereo not drawn) | nt | nt | nt | nt | nt | 0.95
COc1cc(Cl)cc(/C=C2/C(=O)NC(=O)N(c3cccc(C)c3)C2=O)c1O | nt | nt | nt | nt | 3 | nt
Cc1cc(C)n2nc(SCC(=O)N(C(C)C)C(C)C)nc2n1 | 1 | 1 | 0.9 | 0.48 | 8 | -8.9*
Cc1ccc(-c2nnc(SCc3nc4ccccc4[nH]3)n2Cc2ccco2)cc1 | 1 | -2 | nt | nt | nt | nt
Cc1cnn(-c2cc(N/N=C/c3ccc(Br)cc3)ncn2)c1 | nt | nt | nt | nt | -2 | nt
Cc1ccc(/C(O)=C2/C(=O)C(=O)N(CCCCCC(=O)O)C2c2ccccc2F)cc1 (stereo not drawn) | nt | nt | nt | nt | 8 | nt
COc1ccc(C(=O)NC(NC(=S)Nc2ccc(S(N)(=O)=O)cc2)C(Cl)(Cl)Cl)cc1 (stereo not drawn) | 1.3 | nt | nt | nt | nt | -2.3*
SMILES | PLAP act | Candida biofilm | TNAP act DEA | D1 mod | HePTP inhibitor | DAT uptake mod
Cc1cc(C)c(N2C(=O)c3ccccc3C2=O)c([N+](=O)[O-])c1 | nt | nt | nt | nt | -5 | nt
N#CCC(=O)N1CCN(C(c2ccccc2)c2ccccc2)CC1 | nt | nt | nt | nt | 103* | nt
O=C(Nc1ncc2c(n1)CC(c1ccccc1)CC2=O)c1ccco1 (stereo not drawn) | nt | nt | 0.9 | -1.2 | 9 | -1
C=C(C)c1cccc(C(C)(C)NC(=O)NCCCN2CCCC2=O)c1 | 2.3* | 3 | 1 | 0.16 | 15 | -0.032
COc1cccc(CNc2cc(CSc3ccc(Cl)cc3)nc(C)n2)c1 | 2* | 1 | nt | nt | nt | 0.59
COC(=O)CSc1cc(SCC(=O)OC)c(C#N)c(SCC(=O)OC)c1 | 1 | 2 | 0.9 | -4.6* | 5 | -0.11
COc1ccc2c(c1)sc1nc(-c3ccccc3)cn12 | 1.3 | 1 | 0.8 | -7.3* | -3 | 0.021
